Test results as given in PubChem BioAssay AID1508623 (National Center for Advancing Translational Sciences (NCATS), 2021).
The whole screen tested about 48,000 compounds, of which about 450 (0.94%) were called active. Not shown: some 19% with an inconclusive outcome. Only a selection was taken, and actives are over-represented in it overall. A number with no mark means an inactive call. Calls come from the whole dose curve; as a rule, active = well fitted inhibition curve with a large enough effect; inconclusive = small, poorly fitted or top-dose-only effect; inactive = no such curve, though single readings can be large or run the other way.

Assay: Primary qHTS for Identification of Small Molecule Inhibitors of Huntingtin Promoter Activity; note: nearly all actives have a fitted effect of over 50% in size
Details: HEK293 HTT promoter firefly luciferase reporter (activity 0% = vehicle and -100% = no light), 24 h; series mostly up to 57.5 µM; activity change, negative = inhibition: at the top concentration
Description: Assay Provider: Russell L. Margolis M.D.
Department Neurology, Johns Hopkins University School of Medicine, Baltimore, MD
Huntington's Disease (HD) is a neurodegenerative disorder caused by a CAG repeat expansion in exon 1 of huntingtin (HTT). While there are currently no disease-modifying treatments for HD, recent efforts have focused on development of nucleotide-based therapeutics to lower HTT expression. As an alternative to siRNA or oligonucleotide methods, we hypothesized that suppression of HTT expression might be accomplished by small molecules that either (1) directly decrease HTT expression by suppressing HTT promoter activity or (2) indirectly decrease HTT expression by increasing the promoter activity of HTT-AS, the gene antisense to HTT that appears to inhibit expression of HTT.
We developed and employed a high throughput screen for modifiers of HTT and HTT-AS promoter activity using luminescent reporter HEK293 cells; of the 52,041 compounds tested, we identified 898 replicable hits. We used a rigorous stepwise approach to assess compound toxicity and the capacity of the compounds to specifically lower huntingtin protein in 5 different cell lines, including HEK293 cells, HD lymphoblastoid cells, mouse primary neurons, HD iPSCs differentiated into cortical-like neurons, and HD hESCs. We found no compounds which were able to lower huntingtin without lowering cell viability in all assays, though the potential efficacy of a few compounds at non-toxic doses could not be excluded.
SEQUENCE No. (1, 2, 3, etc.); […] (e.g., Cells, Incubation, Reagent, etc.); VALUE and DESCRIPTION.
1; Reagent; 4 uL; 2,500 Hek293 luciferase reporter cells per wells
3; Compound; 23 nL; Control inhibitor / compound library
5; Reagent; 2.5 uL; Firefly Luc reagent; Dual-Glo Luciferase Reporter Assay System (Promega)
6; Time; 10 min; room temperature incubation
7; Detection; Luminescence; FLuc
NOTES (numbers refer to sequence above)
1; High-throughput screening, measuring luminescence from a Hek293 luciferase reporter, was performed in 1,536 well white-walled tissue-culture treated plates. 2,500 cells were plated in 4 µL of Opti-MEM per well using a Multidrop Combi Reagent Dispenser (ThermoFisher).
2; Assay plates were cultured for 24 hours.
3; Control inhibitor (PTC124; final concentration of 50 uM) and compound library (at final concentrations of 460 nM - 57.5 uM) were added to the assay plate using the Kalypsis Pintool Robotic System equipped with 1536 pinheads.
4; Cells were then incubated for 24 hours at 37 degrees C prior to luminescence measurements.
5; In all cases, luminescence was measured using the Dual-Glo Luciferase Reporter Assay System (Promega) following the manufacturer's instructions.
6; Room temperature incubation.
7; Luminescence signal was obtained using the PerkinElmer ViewLux plate reader. Results were normalized to vehicle control (0% activity) and zero RLU (-100% activity).
Potency is the fitted concentration of half-maximal effect.

Compound	activity change, negative = inhibition	Potency
O=C(Cn1c(=O)nc(-c2ccccc2)c2cc(Cl)ccc21)NCc1ccc(Cl)cc1	-24%	
CCN(CC)S(=O)(=O)c1ccc2c(c1)N(CC(=O)NCC(C)c1ccccc1)C(=O)CO2 (stereo unspecified)	-11.4%	
CCOc1ccc2nc(N3CCCC(C(=O)Nc4cc(C)ccc4C)C3)sc2c1 (stereo unspecified)	38.3%	
O=C(/C=C/c1ccccc1)N1CCN(Cc2cc(=O)n3nc(-c4ccccc4F)sc3n2)CC1	-11.1%	
COC(=O)c1scc(-c2ccc(C)cc2)c1S(=O)(=O)Nc1cc(Cl)c(OC)cc1OC	-15.9%	
COc1cc(-c2noc(-c3ccc(N4CCCC4)c([N+](=O)[O-])c3)n2)cc(OC)c1OC	-12.2%	
CC1CN(C(=O)N2CCC(C(=O)NCc3cccs3)CC2)c2ccccc2O1 (stereo unspecified)	-9.81%	
COc1ccc(N2CCN(C(=O)c3cn(C)c4ccc(S(=O)(=O)N5CCOCC5)cc4c3=O)CC2)cc1	-18.7% [at 11.5 µM]	
Cc1ccc2nc(NC(=O)c3nc(SCc4ccccc4F)ncc3Cl)sc2c1	-12.5%	
COC(=O)CSc1ccc2nnc(CCNS(=O)(=O)c3ccc(C)cc3)n2n1	-0.0981%	
Cc1cccc(N2CCN(C(=O)c3ccc(Nc4nc5ccccc5n5nnnc45)cc3)CC2)c1C	16.4%	
O=C(NCc1cccnc1)C(=O)NCC(c1cccnc1)N1CCN(c2ccccc2)CC1 (stereo unspecified)	-32.1%	
CCCOc1cccc(C(=O)Nc2cccc(NC(=O)c3ccc(C(C)(C)C)cc3)c2)c1	28.7%	
CC(=O)N1CCCc2cc(S(=O)(=O)N3CCC(C(=O)NC4CCCCC4)CC3)ccc21	-20.4%	
Cc1cc(C)cc(Nc2ncnc3onc(-c4ccc(F)cc4)c23)c1	-17.4%	
Cn1c(=O)c2c(SCC(=O)N3CCc4ccccc43)nc(-c3ccc(Cl)cc3)nc2n(C)c1=O	-7.37%	
C[C@@H](NC(=O)c1ncnc(N)c1Cl)c1ncc(C(=O)Nc2cc(C(F)(F)F)c(Cl)cn2)s1	-16.3%	
CC(=O)N1CCCc2cc(S(=O)(=O)N3CCCC(C(=O)N4CCN(c5cccc(Cl)c5)CC4)C3)ccc21 (stereo unspecified)		7.08 µM (active)
Cc1ccc(NC(=O)c2oc3ccc(S(=O)(=O)N4CCCCC4)cc3c2C)cc1Cl	-15.5%	
COc1ccc(-c2cc(NCc3ccc(F)cc3)n3cnnc3n2)cc1	-27.2%	
CCC1CN(S(=O)(=O)c2cc(-c3cc(C)no3)ccc2C)c2cc(C)ccc2O1 (stereo unspecified)	-13.3%	
O=C(NCc1ccc(F)cc1)c1ccc2nc(N3CCCCC3)sc2c1		8.91 µM (active)
CN1C(=O)C[C@H](C(=O)N[C@@H](Cc2cnc[nH]2)C(=O)N2CCC[C@@H]2C(N)=O)NC1=O	9.02%	

Compound	activity change, negative = inhibition	Potency
CCOc1ccc(S(=O)(=O)c2cn(Cc3ccc(OC)cc3)c3ccc(F)cc3c2=O)cc1	-19.5%	
Cc1ccc(CNC(=O)CCc2c(C)nc3nc(CNC(=O)OC(C)(C)C)nn3c2C)cc1	-20.6%	
Cc1ccc(Cl)cc1N1CCN(S(=O)(=O)c2cc3[nH]c(=O)c(=O)[nH]c3cc2C)CC1	-8.72%	
COc1c(Cl)cc(Cl)cc1C(=O)Nc1cccc2cccnc12	-11.6%	
COc1ccccc1N1CCN(C(CNC(=O)C(=O)NCc2ccc(C)cc2)c2cccnc2)CC1 (stereo unspecified)		11.2 µM (active)
COc1cc(C(=O)NCC(c2ccc(Cl)cc2)N2CCOCC2)cc(OC)c1OC (stereo unspecified)	-3.92%	
CCOC(=O)c1ccc(NC(=O)c2csc3c2CCCCC3)cc1	-10.1%	
O=C(O)c1ccc(Cn2c(SCc3ccc(F)cc3)nc3ccncc32)cc1	4.54%	
Cc1cccc(N2CCN(C(=O)COCc3cc(-c4ccc5c(c4)OCO5)on3)CC2)c1C	-5.06%	
COc1ccc(-c2cc(-c3nc(-c4cc(OC)c(OC)c(OC)c4)no3)[nH]n2)c(OC)c1	-15.4%	
Cc1cc(C)cc(NC(=O)CSc2oc(-c3ccccc3)nc2S(=O)(=O)c2ccc(Cl)cc2)c1	-14.6%	
Cc1cc(C)c(/C=C/c2onc(C)c2S(=O)(=O)N2CCC(C(=O)Nc3ccc(Cl)cc3C)CC2)c(C)c1	3.16%	
Cc1ccc(C)n1-c1nnc(N2CCC(C(=O)NCc3ccc(F)cc3)CC2)s1	-27.7%	
COC(=O)c1cc(NC(=O)c2sc3ccccc3c2Cl)cc(C(=O)OC)c1	-2.04%	
Cc1c(NC(=O)Nc2ccc(F)c(Cl)c2)c(=O)n(-c2ccccc2)n1C	-12.5%	
CCOc1cc(-c2nnc(SCC(=O)NC3CCCCC3)nc2-c2ccc(OC)c(OCC)c2)ccc1OC	-8.07%	
Cc1ccc(NC(=O)C(=O)NCC(c2cccnc2)N2CCOCC2)cc1 (stereo unspecified)	-5.3%	
CCS(=O)(=O)N1CCc2cc(C(=O)NCc3ccc(C)cc3)ccc21	-14.9%	
COc1ccc(OC)c(NC(=O)CSc2nc3ccccc3nc2N2CCCCC2)c1	-30%	
CCOc1cccc(CC(=O)N2CCc3c([nH]c4ccccc34)C2c2ccc(F)cc2)c1OCC (stereo unspecified)	-26.1%	
CCN(CC)c1ccc(NC(=O)CN2CCN(CC(=O)Nc3ccc(Cl)cc3)CC2)cc1	-28.4%	
Cc1ccc2nc(CNC(=O)c3ccccc3)[nH]c2c1	0%	
CS(=O)(=O)c1ccc(-c2nnc(NC(=O)c3ccc4c(c3)OCCO4)o2)cc1	-5.72%	
